Data as given in PubChem BioAssay AID1159580 (chemical genetic matrix, 2015).
Where “and” joins values, the source holds several entries; their conditions need not be identical. Equal entries are not always repeated. About 2,000 (36%) of roughly 5,500 compounds were called active. Roughly 18% stayed inconclusive and do not appear here. Rule as the data show it: active = normalized growth mostly below about 0.91 (no sharp cut-off); inconclusive = no clear call, values can overlap the other calls; inactive = mostly above about 0.92. Some of the results follow.

Assay: chemical genetic growth profiling, strain panel (AID 1159580);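 also: tested at 20 µM; growth read once vehicle control cultures reached saturation at 30 °C; 1 = growth at the plate median or of vehicle wells; lower values mean less growth of the strain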
Details: S. cerevisiae deletion strains, growth OD

Measured: normalized growth

Cc1cccc(C)c1OCC(C)N (stereo not drawn)
inactive: locus YAL013W, strain DEP1, hits give low values 0.993 | locus YAL021C, strain ccr4, hits give low values 0.986 | locus YAL026C, strain drs2, hits give low values 1.01 | locus YAL030W, strain snc1, hits give low values 1 | locus YAL040C, strain CLN3, hits give low values 0.998 | locus YBL061C, strain skt5, hits give low values 1 | locus YBR009C, strain hhf1, hits give low values 1.01 | locus YBR021W, strain FUR4, hits give low values 0.997 | locus YBR023C, strain chs3, hits give low values 1 | locus YBR171W, strain sec66, hits give low values 1.02 | locus YBR229C, strain ROT2, hits give low values 0.998 | locus YBR231C, strain swc5, hits give low values 1.02 | locus YBR279W, strain paf1, hits give low values 1.01 | locus YCL011C, strain gbp2, hits give low values 1 | locus YCL016C, strain dcc1, hits give low values 1.01 | locus YCL029C, strain bik1, hits give low values 0.987 | locus YCL061C, strain MRC1 (second series), hits give low values 0.997 | locus YCL061C, strain MRC1, hits give low values 1.01 | locus YCL069W, strain vba3, hits give low values 1.01 | locus YCR088W, strain abp1, hits give low values 1 | locus YDL005C, strain med2, hits give low values 1.01 | locus YDL035C, strain GPR1, hits give low values 1 | locus YDL040C, strain nat1, hits give low values 1.01 | locus YDL074C, strain BRE1, hits give low values 1.05 | locus YDL101C, strain DUN1, hits give low values 1.02 | locus YDL134C, strain PPH21, hits give low values 0.983 | locus YDL185W, strain tfp1, hits give low values 0.95 | locus YDL192W, strain arf1, hits give low values 0.991 | locus YDR001C, strain nth1, hits give low values 1 | locus YDR069C, strain doa4, hits give low values 1.01 | locus YDR101C, strain arx1, hits give low values 0.996 | locus YDR137W, strain rgp1, hits give low values 1.01 | locus YDR159W, strain sac3, hits give low values 1.01 | locus YDR162C, strain NBP2, hits give low values 0.979 | locus YDR195W, strain ref2 0.998 | locus YDR297W, strain sur2, hits give low values 1.01 | locus YDR318W, strain mcm21, hits give low values 0.99 | locus YDR334W, strain swr1, hits give low values 1.01 | locus YDR335W, strain msn5, hits give low values 1.01 | locus YDR363W, strain ESC2, hits give low values 0.97 | locus YDR388W, hits give low values 1.01 | locus YDR392W, strain spt3, hits give low values 1.01 | locus YDR502C, strain sam2, hits give low values 1 | locus YEL003W, strain gim4, hits give low values 1.01 | locus YEL037C, strain rad23, hits give low values 0.992 | locus YEL061C, strain CIN8 (second series), hits give low values 1 | locus YEL061C, strain CIN8, hits give low values 0.991 | locus YER002W, strain NOP16, hits give low values 1.01 | locus YER015W, strain faa2, hits give low values 1.02 | locus YER016W, strain bim1, hits give low values 1.01 | locus YER110C, hits give low values 0.98 | locus YER111C, strain swi4, hits give low values 1.02 | locus YER155C, strain BEM2 (second series), hits give low values 1.02 | locus YER155C, strain BEM2, hits give low values 0.999 | locus YER167W, strain BCK2, hits give low values 1.01 | locus YFR010W, strain ubp6, hits give low values 1.02 | locus YGL078C, strain dbp3, hits give low values 0.977 | locus YGL086W, strain mad1, hits give low values 1.01 | locus YGL167C, strain pmr1, hits give low values 1 | locus YGL173C, strain kem1, hits give low values 1.02 | locus YGL227W, strain vid30, hits give low values 1.01 | locus YGL240W, strain doc1, hits give low values 1.02 | locus YGL248W, strain PDE1, hits give low values 1.01 | locus YGL253W, strain hxk2, hits give low values 1.01 | locus YGR135W, strain pre9, hits give low values 0.975 | locus YGR252W, strain gcn5, hits give low values 1.01 | locus YHR013C, strain ard1, hits give low values 1.01 | locus YHR027C, strain rpn1, hits give low values 1.01 | locus YHR030C, strain SLT2, hits give low values 0.977 and 0.988 | locus YHR079C, strain IRE1 (second series), hits give low values 0.983 | locus YHR079C, strain IRE1, hits give low values 0.994 | locus YHR094C, strain hxt1, hits give low values 0.999 | locus YHR129C, strain ARP1, hits give low values 0.999 | locus YHR142W, strain chs7, hits give low values 1 | locus YHR200W, strain rpn10, hits give low values 0.973 | locus YIL066C, strain RNR3, hits give low values 1.01 | locus YIL073C, strain SPO22, hits give low values 0.862 | locus YIL125W, strain kgd1, hits give low values 0.995 | locus YIR030C, strain dcg1, hits give low values 0.987 | locus YJL092W, strain hpr5, hits give low values 1.01 | locus YJL095W, strain BCK1 (second series), hits give low values 1 | locus YJL095W, strain BCK1, hits give low values 1.05 and 0.977 | locus YJL115W, strain asf1, hits give low values 1.01 | locus YJL129C, strain trk1, hits give low values 1.02 | locus YJL134W, strain LCB3, hits give low values 0.987 | locus YJL154C, strain vps35, hits give low values 1.01 | locus YJL164C, strain tpk1, hits give low values 1.01 | locus YJL166W, strain qcr8, hits give low values 1 | locus YJL168C, strain set2, hits give low values 0.997 | locus YJL187C, strain SWE1 (second series), hits give low values 1.01 | locus YJL187C, strain SWE1, hits give low values 1 | locus YJR043C, strain POL32, hits give low values 1 | locus YJR066W, strain TOR1, hits give low values 0.96
